Here are results for nine compounds from PubChem BioAssay (NCI).

Compounds without any hit were thinned out: in the full panel of roughly 83,000, 20% have a hit.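 Single-concentration screen, 48 h exposure, 96-well plates. Endpoint: percent growth. Below 10 = active.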 A number with no mark means an inactive call. The source made the active and inactive calls.

Among the test systems are SR leukemia; RPMI-8226 leukemia; OVCAR-5 ovarian; OVCAR-4 ovarian; SK-OV-3 ovarian; IGROV1 ovarian; OVCAR-3 ovarian; HS 578T breast; NCI/ADR-RES ovarian; T-47D breast; BT-549 breast; MDA-MB-435 melanoma; SW-620 colon; MCF7 breast; HCT-116 colon; HCC-2998 colon; KM12 colon; OVCAR-8 ovarian.
What all share (assay): NCI-60 one-dose screen, 48 h (100 = growth as untreated, 0 = no growth, -100 = all killed)
Common to all, as to details: 10 µM unless noted

Consider `O=C1CSC(c2ccccc2O)N1c1nnc(Cn2cnnc2)o1` (configuration not stated), for which the growth was 72.4% with SR leukemia; 71.1% in the assay on RPMI-8226 leukemia; 78.1% in the assay with OVCAR-5 ovarian; 86.4% in the assay with OVCAR-4 ovarian; 88.3% in the assay with SK-OV-3 ovarian; 73.9% in the assay with IGROV1 ovarian. Moreover, the growth was 91.2% in the assay on OVCAR-3 ovarian; 88.1% in the assay on HS 578T breast; 68.9% with NCI/ADR-RES ovarian; 71.2% in the assay with T-47D breast; 87.7% in the assay with BT-549 breast; 97.8% with MDA-MB-435 melanoma. For the same compound, the growth in the assay on SW-620 colon is 105%; with MCF7 breast it was 54.6%; with HCT-116 colon, 88.6%; with HCC-2998 colon, 77.5%; with KM12 colon, 84.3%.
For `COC(=O)CNC(=O)C(=O)c1c(O)c(O)c(C(C)C)c2cc(C)c(-c3c(C)cc4c(C(C)C)c(O)c(O)c(C(=O)C(=O)NCC(=O)OC)c4c3O)c(O)c12`, the growth in the assay with SR leukemia is 15%; in the assay with RPMI-8226 leukemia, 20.4%; in the assay with OVCAR-5 ovarian, 30.4%; with OVCAR-4 ovarian it was -5.2% (active); with SK-OV-3 ovarian it was 6.72% (active); in the assay on IGROV1 ovarian, 21.1%. Also, the growth was 18% in the assay with OVCAR-3 ovarian; 20.2% with HS 578T breast; 20.9% with NCI/ADR-RES ovarian; 16% with T-47D breast; 30.2% in the assay with BT-549 breast; 55.1% in the assay with MDA-MB-435 melanoma. For the same compound, the growth with SW-620 colon is 16%; in the assay with MCF7 breast it was 18%; with HCT-116 colon it was 11%; in the assay on HCC-2998 colon, 33.8%; with KM12 colon, 16.1%.
In the case of `COc1ccc(-c2cn(-c3cccc(C(=O)/C=C/c4cc(OC)c(OC)c(OC)c4)c3)c(=O)[nH]2)cc1`, the growth is -12.5% (active) in the assay on SR leukemia; -45.8% (active) in the assay with RPMI-8226 leukemia; 12.4% in the assay on OVCAR-8 ovarian; 25% with OVCAR-4 ovarian; 31.6% with SK-OV-3 ovarian; 8.71% (active) with IGROV1 ovarian. Also, the growth in the assay with OVCAR-3 ovarian is -13.6% (active); with T-47D breast, -9.54% (active); with BT-549 breast, 139%; with MDA-MB-435 melanoma, -9.22% (active); with SW-620 colon it was -50.7% (active); in the assay on MCF7 breast, -34.5% (active). The values for the growth in the assay with HCT-116 colon and with KM12 colon were -91.9% (active) and -62.6% (active), respectively.
For `Clc1ccc(-c2nnc(-c3ccco3)o2)cc1`, the growth with SR leukemia is 89.7%; in the assay on RPMI-8226 leukemia, 93.8%; in the assay on OVCAR-5 ovarian it was 82.4%; in the assay with OVCAR-4 ovarian, 95.4%; in the assay with SK-OV-3 ovarian, 102%; with IGROV1 ovarian, 93.8%. Also, the growth is 107% in the assay with OVCAR-3 ovarian; 107% in the assay with HS 578T breast; 104% with NCI/ADR-RES ovarian; 99.2% in the assay with T-47D breast; 101% in the assay on BT-549 breast; 89.7% in the assay with MDA-MB-435 melanoma. Further, the growth was 99.5% with SW-620 colon; 95.2% with MCF7 breast; 87.3% in the assay on HCT-116 colon; 94.4% with HCC-2998 colon; 106% in the assay on KM12 colon.
For `O=C(O)CC1Sc2ccccc2NC1=O` (configuration not stated), the growth with SR leukemia is 61.1%; in the assay with RPMI-8226 leukemia, 96%; with OVCAR-5 ovarian it was 83.9%; in the assay on OVCAR-4 ovarian, 128%; in the assay with SK-OV-3 ovarian, 106%; with IGROV1 ovarian, 93.6%. Besides, the growth in the assay on OVCAR-3 ovarian is 110%; in the assay with HS 578T breast, 133%; with T-47D breast, 111%; in the assay with BT-549 breast it was 118%; with MDA-MB-435 melanoma, 104%; in the assay on SW-620 colon, 103%. The growth in the assay with MCF7 breast was 255%; in the assay on HCT-116 colon, 100%; with HCC-2998 colon it was 106%; in the assay with KM12 colon, 104%.
Turning to `CCCCCOC(=O)c1cccc(NC(=O)CN(CC)CC)c1`, the growth in the assay with SR leukemia was 78.3%; with RPMI-8226 leukemia, 96.7%; in the assay with OVCAR-5 ovarian, 107%; in the assay on OVCAR-4 ovarian, 119%; in the assay on SK-OV-3 ovarian, 94.9%; with IGROV1 ovarian it was 107%. The growth was 113% with OVCAR-3 ovarian; 111% in the assay on HS 578T breast; 105% in the assay on NCI/ADR-RES ovarian; 91.9% in the assay with T-47D breast; 72.6% in the assay on BT-549 breast; 101% with MDA-MB-435 melanoma. For the same compound, the growth in the assay on SW-620 colon is 105%; in the assay with MCF7 breast, 103%; in the assay on HCT-116 colon, 74.9%; with HCC-2998 colon it was 98.9%; in the assay with KM12 colon, 104%.
Turning to `Fc1ccc(Nc2ccc3cc(OCCCN4CCOCC4)ccc3n2)cc1F`, the growth in the assay on SR leukemia is 8.16% (active); in the assay on RPMI-8226 leukemia it was 49.5%; in the assay on OVCAR-5 ovarian, 56.8%; in the assay with OVCAR-4 ovarian it was 49.4%; with SK-OV-3 ovarian it was 72.8%; with IGROV1 ovarian, 72.8%. In addition, the growth with OVCAR-3 ovarian was 68.1%; in the assay on HS 578T breast it was 40.6%; with T-47D breast, 43.5%; in the assay with BT-549 breast it was 68.6%; in the assay with MDA-MB-435 melanoma, 59.9%; in the assay on SW-620 colon it was 10%. The growth is 55.7% in the assay on MCF7 breast, 47.7% in the assay on HCT-116 colon, 20% in the assay on HCC-2998 colon and 21.3% in the assay with KM12 colon.
Take `C=C1C(=O)O[C@H]2[C@H]1CC/C(COC(=O)/C=C\C(=O)NCc1ccc(Cn3c(=O)sn(-c4ccc(OC)cc4)c3=O)cc1)=C\CC[C@@]1(C)O[C@@H]21`: the growth in the assay with SR leukemia was -27.3% (active); with OVCAR-8 ovarian it was 4.05% (active); in the assay on OVCAR-5 ovarian, -86.8% (active); in the assay on OVCAR-4 ovarian it was -77% (active); in the assay on SK-OV-3 ovarian, 61.4%; in the assay with IGROV1 ovarian it was -97.3% (active). The growth in the assay on OVCAR-3 ovarian was -88.6% (active); in the assay on HS 578T breast it was -21.3% (active); in the assay with NCI/ADR-RES ovarian, -16% (active); in the assay on T-47D breast it was -51.6% (active); in the assay on BT-549 breast it was -51.8% (active); in the assay on MDA-MB-435 melanoma, -65.8% (active). In addition, the growth was -53.6% (active) in the assay with SW-620 colon; -51.4% (active) in the assay with MCF7 breast; -65.5% (active) in the assay on HCT-116 colon; -75.7% (active) in the assay with HCC-2998 colon; -64.5% (active) with KM12 colon.
In the case of `CCNCCNc1cc(-c2ccc(C(=O)OC)cc2)c(C#N)c2nc3ccccc3n12`, the growth with SR leukemia was -7.47% (active); with RPMI-8226 leukemia, 20.8%; in the assay on OVCAR-5 ovarian it was 102%; in the assay with SK-OV-3 ovarian, 81.7%; in the assay with IGROV1 ovarian, 53.5%; in the assay with OVCAR-3 ovarian it was -57% (active). The growth is 59.3% with HS 578T breast; 57% with NCI/ADR-RES ovarian; 18.6% in the assay on T-47D breast; 68.2% in the assay with BT-549 breast; 73.2% in the assay on MDA-MB-435 melanoma; 2.26% (active) in the assay with SW-620 colon. Moreover, the growth was 53.8% in the assay with MCF7 breast, -19.5% (active) in the assay with HCT-116 colon, 49% with HCC-2998 colon and 50.8% in the assay on KM12 colon.
